From the supplement of paper PMC8728848
Only a selection was taken, and the strongest signals are over-represented in it overall.

Tests used:
Assay in all cases: glycan array binding signal (z-score within array); higher = stronger binding
Conditions in all cases: glycan notation: IUPAC condensed, linker removed
[1] = biological target: Fuc(a1-2)Gal(b1-3)GalNAc(b1-3)Gal
Method in brief: (§1)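 Glycan array data came from 3228 arrays in the Consortium for Functional Glycomics database, and only arrays with an available protein sequence were kept. Glycan names were put into IUPAC-condensed notation, and columns mapping to the same glycan were averaged. The binding signal is a within-array Z-score, averaged across arrays of one protein sequence run at different concentrations or buffers and across linkers. A negative Z-score can be read as non-binding.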

Fuc(a1-2)Gal(b1-3)GlcNAc = biological target: Fuc(a1-2)Gal(b1-3)GlcNAc
Method in brief: as §1

[2] = biological target: Fuc(a1-2)Gal(b1-3)GlcNAc(b1-3)[Gal(b1-4)GlcNAc(b1-6)]Gal(b1-4)Glc
Method in brief: as §1

[3] = biological target: Fuc(a1-2)Gal(b1-4)GlcNAc(b1-3)Gal(b1-4)GlcNAc(b1-3)Gal(b1-4)GlcNAc
Method in brief: as §1

[4] = biological target: Fuc(a1-2)Gal(b1-4)[Fuc(a1-3)]GlcNAc
Method in brief: as §1

[5] = biological target: Fuc(a1-2)Gal(b1-4)[Fuc(a1-3)]GlcNAc(b1-2)[Fuc(a1-2)Gal(b1-4)[Fuc(a1-3)]GlcNAc(b1-4)]Man(a1-3)[Fuc(a1-2)Gal(b1-4)[Fuc(a1-3)]GlcNAc(b1-2)Man(a1-6)]Man(b1-4)GlcNAc(b1-4)GlcNAc
Method in brief: as §1

[6] = biological target: Fuc(a1-2)[Gal(a1-3)]Gal(b1-3)GlcNAc
Method in brief: as §1

[7] = biological target: Fuc(a1-2)[Gal(a1-3)]Gal(b1-4)GlcNAc(b1-2)Man
Method in brief: as §1

[8] = biological target: Fuc(a1-2)[Gal(a1-3)]Gal(b1-4)GlcNAc(b1-6)GalNAc
Method in brief: as §1

[9] = biological target: Fuc(a1-2)[GalNAc(a1-3)]Gal(b1-4)GlcNAc(b1-2)Man(a1-3)[Fuc(a1-2)[GalNAc(a1-3)]Gal(b1-4)GlcNAc(b1-2)Man(a1-6)]Man(b1-4)GlcNAc(b1-4)GlcNAc
Method in brief: as §1

[10] = biological target: Fuc(a1-2)[GalNAc(a1-3)]Gal(b1-4)GlcNAc(b1-6)GalNAc
Method in brief: as §1

[11] = biological target: Fuc(a1-2)[GalNAc(a1-3)]Gal(b1-4)[Fuc(a1-3)]GlcNAc(b1-3)GalNAc
Method in brief: as §1

[12] = biological target: Fuc(a1-3)[Gal(b1-4)]GlcNAc(b1-3)Gal(b1-3)[Fuc(a1-4)]GlcNAc
Method in brief: as §1

[13] = biological target: Fuc(a1-3)[Gal(b1-4)]GlcNAc(b1-3)Gal(b1-4)[Fuc(a1-3)]GlcNAc
Method in brief: as §1

[14] = biological target: Fuc(a1-3)[Gal(b1-4)]GlcNAc(b1-3)Gal(b1-4)[Fuc(a1-3)]GlcNAc(b1-3)Gal(b1-4)[Fuc(a1-3)]GlcNAc
Method in brief: as §1

[15] = biological target: Fuc(a1-3)[GalNAc(b1-4)]GlcNAc
Method in brief: as §1

[16] = biological target: Gal(a1-3)Gal(b1-3)[Fuc(a1-4)]GlcNAc(b1-2)Man(a1-3)[Gal(a1-3)Gal(b1-3)[Fuc(a1-4)]GlcNAc(b1-2)Man(a1-6)]Man(b1-4)GlcNAc(b1-4)GlcNAc
Method in brief: as §1

[17] = biological target: Gal(a1-3)Gal(b1-4)GlcNAc(b1-6)GalNAc
Method in brief: as §1

Gal(a1-3)GalNAc = biological target: Gal(a1-3)GalNAc
Method in brief: as §1

[18] = biological target: Gal(a1-3)[Gal(a1-4)]Gal(b1-4)GlcNAc
Method in brief: as §1

Gal(a1-4)Gal(b1-4)Glc = biological target: Gal(a1-4)Gal(b1-4)Glc
Method in brief: as §1

[19] = biological target: Gal(b1-3)GalNAc(b1-4)Gal(b1-4)Glc
Method in brief: as §1

[20] = biological target: Gal(b1-3)GlcNAc(b1-2)Man(a1-3)[Gal(b1-3)GlcNAc(b1-2)Man(a1-6)]Man(b1-4)GlcNAc(b1-4)GlcNAc
Method in brief: as §1

[21] = biological target: Gal(b1-3)GlcNAc(b1-6)[Gal(b1-3)]GalNAc
Method in brief: as §1

Gal(b1-3)GlcNAc6S = biological target: Gal(b1-3)GlcNAc6S
Method in brief: as §1

[22] = biological target: Gal(b1-3)[Fuc(a1-4)]GlcNAc(b1-2)Man(a1-3)[Gal(b1-3)[Fuc(a1-4)]GlcNAc(b1-2)Man(a1-6)]Man(b1-4)GlcNAc(b1-4)[Fuc(a1-6)]GlcNAc
Method in brief: as §1

[23] = biological target: Gal(b1-3)[GlcNAc(b1-6)]GalNAc
Method in brief: as §1

[24] = biological target: Gal(b1-4)GalNAc(a1-3)[Fuc(a1-2)]Gal(b1-4)GlcNAc
Method in brief: as §1

Gal(b1-4)GlcNAc = biological target: Gal(b1-4)GlcNAc
Method in brief: as §1

[25] = biological target: Gal(b1-4)GlcNAc(b1-2)Man(a1-3)[GlcNAc(b1-2)Man(a1-6)]Man(b1-4)GlcNAc(b1-4)GlcNAc
Method in brief: as §1

[26] = biological target: Gal(b1-4)GlcNAc(b1-2)[Gal(b1-4)GlcNAc(b1-4)]Man(a1-3)[GlcNAc(b1-4)][Gal(b1-4)GlcNAc(b1-2)[Gal(b1-4)GlcNAc(b1-6)]Man(a1-6)]Man(b1-4)GlcNAc(b1-4)GlcNAc
Method in brief: as §1

[27] = biological target: Gal(b1-4)GlcNAc(b1-2)[Gal(b1-4)GlcNAc(b1-6)]Man(a1-6)[Gal(b1-4)GlcNAc(b1-2)Man(a1-3)]Man(b1-4)GlcNAc(b1-4)GlcNAc
Method in brief: as §1

[28] = biological target: Gal(b1-4)GlcNAc(b1-2)[Gal(b1-4)GlcNAc(b1-6)]Man(a1-6)[Gal(b1-4)GlcNAc(b1-2)Man(a1-3)]Man(b1-4)GlcNAc(b1-4)[Fuc(a1-6)]GlcNAc
Method in brief: as §1

[29] = biological target: Gal3S(b1-4)[Fuc(a1-3)]Glc6S
Method in brief: as §1

Gal6S(b1-3)GlcNAc6S = biological target: Gal6S(b1-3)GlcNAc6S
Method in brief: as §1

[30] = biological target: GalNAc(a1-3)GalNAc(b1-3)Gal(a1-4)Gal(b1-4)Glc
Method in brief: as §1

[31] = biological target: GalNAc(b1-3)Gal(a1-4)Gal(b1-4)GlcNAc
Method in brief: as §1

[32] = biological target: GalNAc(b1-3)Gal(a1-6)Gal(b1-4)Glc
Method in brief: as §1

GalNAc(b1-4)GlcNAc = biological target: GalNAc(b1-4)GlcNAc
Method in brief: as §1

[33] = biological target: GlcNAc(a1-4)Gal(b1-4)GlcNAc(b1-3)Gal(b1-4)Glc
Method in brief: as §1

[34] = biological target: GlcNAc(b1-2)Man(a1-3)[GlcNAc(b1-2)Man(a1-6)]Man(b1-4)GlcNAc(b1-4)GlcNAc
Method in brief: as §1

[35] = biological target: GlcNAc(b1-3)Gal(b1-4)GlcNAc(b1-3)Gal(b1-4)GlcNAc(b1-2)[GlcNAc(b1-3)Gal(b1-4)GlcNAc(b1-3)Gal(b1-4)GlcNAc(b1-6)]Man(a1-6)[GlcNAc(b1-3)Gal(b1-4)GlcNAc(b1-3)Gal(b1-4)GlcNAc(b1-2)Man(a1-3)]Man(b1-4)GlcNAc(b1-4)[Fuc(a1-6)]GlcNAc
Method in brief: as §1

[36] = biological target: GlcNAc(b1-4)[GlcNAc(b1-6)]GalNAc
Method in brief: as §1

[37] = biological target: GlcNAc6S(b1-3)Gal(b1-4)GlcNAc
Method in brief: as §1

Neu5Ac(a2-3)Gal = biological target: Neu5Ac(a2-3)Gal
Method in brief: as §1

[38] = biological target: Neu5Ac(a2-3)Gal(b1-3)GlcNAc(b1-2)Man
Method in brief: as §1

[39] = biological target: Neu5Ac(a2-3)Gal(b1-3)[Neu5Ac(a2-6)]GalNAc
Method in brief: as §1

[40] = biological target: Neu5Ac(a2-3)Gal6S(b1-4)GlcNAc
Method in brief: as §1

Neu5Ac(a2-3)GalNAc = biological target: Neu5Ac(a2-3)GalNAc
Method in brief: as §1

[41] = biological target: Neu5Ac(a2-6)Gal(b1-4)GlcNAc(b1-2)Man(a1-6)[Gal(b1-4)GlcNAc(b1-2)Man(a1-3)]Man(b1-4)GlcNAc(b1-4)GlcNAc
Method in brief: as §1

[42] = biological target: Neu5Ac(a2-6)Gal(b1-4)GlcNAc(b1-3)Gal(b1-4)GlcNAc(b1-2)Man(a1-3)[Neu5Ac(a2-6)Gal(b1-4)GlcNAc(b1-3)Gal(b1-4)GlcNAc(b1-2)Man(a1-6)]GalNAc
Method in brief: as §1

[43] = biological target: Neu5Ac(a2-6)Gal(b1-4)GlcNAc(b1-3)Gal(b1-4)[Fuc(a1-3)]GlcNAc(b1-3)Gal(b1-4)[Fuc(a1-3)]GlcNAc
Method in brief: as §1

[44] = biological target: Neu5Ac(a2-6)Gal(b1-4)GlcNAc(b1-3)[Neu5Ac(a2-6)Gal(b1-4)GlcNAc(b1-6)]GalNAc
Method in brief: as §1

[45] = biological target: Neu5Ac(a2-8)Neu5Ac(a2-8)Neu5Ac
Method in brief: as §1

Neu5Ac(b2-6)GalNAc = biological target: Neu5Ac(b2-6)GalNAc
Method in brief: as §1

[46] = biological target: Neu5Gc(a2-3)Gal(b1-3)GlcNAc
Method in brief: as §1

B1: AT5G01260(PC)(40) (Arabidopsis thaliana), Q9LFB0 (protein)
chain: MIGIGRTLTSSSPSKIILEDLPPGIYRYGTEIFTSVPRKTFHHIKFLRLDSAQSSRILKPVPLRSSSIKDSQVNVEDEEIEASNKTVRVRFQLRKECVFGEHFFIVGDDPVFGGLWDPETALPLNWSDGNVWTVDLDLPVGRLVEFKLLLKAQTGEILWQPGPNRALETWETNKTIRICEDWDNADLQMMIEEDFVPYTNISSIGSEDEDEVLGSVQQNSSVVAVENAGYVSDESAQNSSFSIQSEKTMEPSNGALTAREVIKEAMFTEEESPVLVPGLIPLSDLDNEQVEVINEGKAETFPEVDKKQEPKAERNKKAKVKAISLFEKSEQEAVKSVEQRQYNAVEEEQQRLETEPLGTPDVLFENDIQWGRRTLYKLLSNFRLF
glycan array binding signal (z-score) [1]: -0.3
glycan array binding signal (z-score) (Fuc(a1-2)Gal(b1-3)GlcNAc): -0.85
glycan array binding signal (z-score) [2]: -0.343
glycan array binding signal (z-score) [3]: -0.994
glycan array binding signal (z-score) [4]: -0.291
glycan array binding signal (z-score) [5]: 0.175
glycan array binding signal (z-score) [6]: 0.172
glycan array binding signal (z-score) [7]: -0.675
glycan array binding signal (z-score) [8]: -0.256
glycan array binding signal (z-score) [9]: -0.648
glycan array binding signal (z-score) [10]: -0.387
glycan array binding signal (z-score) [11]: 7.04
glycan array binding signal (z-score) [12]: 0.431
glycan array binding signal (z-score) [13]: -0.975
glycan array binding signal (z-score) [14]: 1.89
glycan array binding signal (z-score) [15]: 1.78
glycan array binding signal (z-score) [16]: 0.054
glycan array binding signal (z-score) [17]: -0.159
glycan array binding signal (z-score) (Gal(a1-3)GalNAc): 2.32
glycan array binding signal (z-score) [18]: 9.44
glycan array binding signal (z-score) (Gal(a1-4)Gal(b1-4)Glc): 1.85
glycan array binding signal (z-score) [19]: 2.16
glycan array binding signal (z-score) [20]: 0.891
glycan array binding signal (z-score) [21]: -0.659
glycan array binding signal (z-score) (Gal(b1-3)GlcNAc6S): 0.146
glycan array binding signal (z-score) [22]: 0.147
glycan array binding signal (z-score) [23]: 0.411
glycan array binding signal (z-score) [24]: -0.618
glycan array binding signal (z-score) (Gal(b1-4)GlcNAc): 0.708
glycan array binding signal (z-score) [25]: -0.702
glycan array binding signal (z-score) [26]: -0.552
glycan array binding signal (z-score) [27]: 0.037
glycan array binding signal (z-score) [28]: 0.414
glycan array binding signal (z-score) [29]: 4.34
glycan array binding signal (z-score) (Gal6S(b1-3)GlcNAc6S): -0.529
glycan array binding signal (z-score) [30]: -0.513
glycan array binding signal (z-score) [31]: 2.47
glycan array binding signal (z-score) [32]: -0.39
glycan array binding signal (z-score) (GalNAc(b1-4)GlcNAc): 8.76
glycan array binding signal (z-score) [33]: -0.389
glycan array binding signal (z-score) [34]: -0.443
glycan array binding signal (z-score) [35]: 0.144
glycan array binding signal (z-score) [36]: 0.541
glycan array binding signal (z-score) [37]: 1.26
glycan array binding signal (z-score) (Neu5Ac(a2-3)Gal): -0.106
glycan array binding signal (z-score) [38]: -0.011
glycan array binding signal (z-score) [39]: -0.391
glycan array binding signal (z-score) [40]: -0.571
glycan array binding signal (z-score) (Neu5Ac(a2-3)GalNAc): -0.206
glycan array binding signal (z-score) [41]: -0.165
glycan array binding signal (z-score) [42]: 0.243
glycan array binding signal (z-score) [43]: -0.054
glycan array binding signal (z-score) [44]: 0.077
glycan array binding signal (z-score) [45]: -0.58
glycan array binding signal (z-score) (Neu5Ac(b2-6)GalNAc): -0.728
glycan array binding signal (z-score) [46]: -0.145
